Measurements published in PubChem BioAssay (NCI).
The panel holds about 79,000 compounds, 15% with a hit somewhere; the sample as a whole holds those more often. A number with no mark means an inactive call. The source made the active and inactive calls. Rule as the data show it: active = growth inhibition above about 70%; inactive = the rest.

What was measured:
[1] = NCI Yeast Anticancer Drug Screen. Data for the rad50 strain (AID 155);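 also: 0% = growth of vehicle-only cultures of the same strain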; conditions: S. cerevisiae rad50 strain growth inhibition, active compounds read high
In short: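 Cells are treated with compound, grown, and their growth is then scored against vehicle-only cultures of the same repair-deficient yeast strain.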

[2] = NCI Yeast Anticancer Drug Screen. Data for the mec2-1 strain (AID 157); conditions: S. cerevisiae mec2-1 strain, active compounds read high
In short: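 Test agents were screened against the mec2-1 yeast strain, with defined DNA repair or cell cycle alteration. Growth was scored as inhibition against vehicle-only controls.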

[3] = NCI Yeast Anticancer Drug Screen. Data for the sgs1 mgt1 strain (AID 161);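 also: 0% = growth of cultures given vehicle only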; conditions: S. cerevisiae sgs1 mgt1 strain, active compounds read high
In short: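 Read-out: growth inhibition vs vehicle controls. Cells: mutant yeast strain deficient in DNA damage repair.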

[4] = NCI Yeast Anticancer Drug Screen. Data for the cln2 rad14 strain (AID 165);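 also: 0% = growth equal to vehicle treated cultures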; conditions: S. cerevisiae cln2 rad14 strain, active compounds read high
In short: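 Growth of compound-exposed yeast (cln2 rad14 genotype) measured and expressed as inhibition relative to vehicle.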

[5] = NCI Yeast Anticancer Drug Screen. Data for the bub3 strain (AID 167); conditions: S. cerevisiae bub3 mutant strain, active compounds read high
In short: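 Part of a panel of yeast mutants defective in DNA damage repair or cell cycle regulation. Each strain is grown with compound, and inhibition is calculated relative to solvent-treated cultures.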

[6] = NCI Yeast Anticancer Drug Screen. Data for the mlh1 rad18 strain (AID 175); conditions: S. cerevisiae mlh1 rad18 strain growth inhibition, active compounds read high
In short: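 In this whole-cell yeast screen, a strain with altered DNA damage repair is challenged with compound, and its growth is measured against matched vehicle-treated controls.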

[7] = at 5.0 µM (retest, dose inferred, filed as 0.5)
[8] = at 50.0 µM (retest, dose inferred, filed as 5.0)

| SMILES | growth inhibition [1, 7] [%] | growth inhibition [1, 8] | growth inhibition ([1]; at 50.0 µM) | growth inhibition [2, 7] [%] | growth inhibition [2, 8] | growth inhibition ([2]; at 50.0 µM) | growth inhibition [3, 7] [%] | growth inhibition [3, 8] | growth inhibition ([3]; at 50.0 µM) | growth inhibition [4, 7] [%] | growth inhibition [4, 8] | growth inhibition ([4]; at 50.0 µM) | growth inhibition [5, 7] [%] | growth inhibition [5, 8] | growth inhibition ([5]; at 50.0 µM) | growth inhibition [6, 7] | growth inhibition [6, 8] | growth inhibition ([6]; at 50.0 µM) |
| --- | --- | --- | --- | --- | --- | --- | --- | --- | --- | --- | --- | --- | --- | --- | --- | --- | --- | --- |
| Nc1cc(F)cc(F)c1[N+](=O)[O-] | 4 | 21% | 41% | 4 | 22% | 0.45% | 1 | 18% | 53.3% | -1 | 6% | -15.4% | -1 | 19% | -1.5% | 7% | 26% | 79.7% (active) |
| Nc1ccc(S(=O)(=O)C23CC4CC(CC(C4)C2)C3)cc1 | -2 | 96% (active) | 97.9% (active) | -16 | 98% (active) | 98.8% (active) | -3 | 98% (active) | 97.7% (active) | 1 | 93% (active) | 93.5% (active) | 64 | 98% (active) | 95.8% (active) | 13% | 98% (active) | 97.5% (active) |
| O=C(CCN1CCCCC1)N1CCc2c([nH]c3ccccc23)C1c1cccnc1 (configuration not stated) | -8 | 8% | 13.1% | 1 | 16% | 1.2% | 0 | -8% | -5.35% | 5 | 22% | -6.8% | 4 | 46% | -0.3% | 2% | -4% | -14.4% |
| Cc1cc(Cl)cc2c1OCN(C)C2 | 0 | 93% (active) | 99% (active) | 1 | 96% (active) | 99.2% (active) | 1 | 97% (active) | 98.8% (active) | -6 | 96% (active) | 99.3% (active) | -5 | 94% (active) | 99% (active) | 0% | 94% (active) | 99.5% (active) |
| CCN1/C(=C/C=C/C=C\C=C\c2sc3ccc4ccccc4c3[n+]2CC)Sc2ccc3ccccc3c21 | 28 | 68% | 49.2% | 21 | 80% (active) | 46.8% | 25 | 75% (active) | 47.6% | 48 | 65% | 54% | 34 | 65% | 30.4% | 25% | 73% (active) | 40.6% |
| Cc1cc2nc(CC(=O)c3ccc4ccccc4c3)c(=O)[nH]c2cc1C | -43 | -24% | 94.7% (active) | -3 | 9% | 81.4% (active) | -5 | -21% | 88.3% (active) | -17 | -33% | 80.9% (active) | 13 | -19% | 89% (active) | -16% | -28% | 96.7% (active) |
| Cc1ccc(-c2c(N)[n+]([O-])c3ccccc3[n+]2[O-])cc1 | 34 | 95% (active) | 99.3% (active) | 32 | 99% (active) | 99.3% (active) | 47 | 100% (active) | 99.2% (active) | 46 | 98% (active) | 98.3% (active) | 54 | 99% (active) | 99.2% (active) | 81% (active) | 99% (active) | 99% (active) |
| CCC(CC=C(C)C)(CC=C(C)C)c1ccncc1 (tested in a mixture with another compound) | -7 | 84% (active) | 97.8% (active) | -8 | 76% (active) | 99% (active) | 1 | 80% (active) | 98.9% (active) | -5 | 50% | 70.5% (active) | 1 | 76% (active) | 93.2% (active) | -4% | 74% (active) | 96.2% (active) |
| O=C1N(Cc2ccccc2)CC1(c1ccccc1)C1CCCCC1O (configuration not stated) | -1 | 96% (active) | -18.1% | -5 | 49% | 7.8% | -3 | 82% (active) | 35.5% | -8 | 84% (active) | 6.9% | -2 | 93% (active) | 65.6% | -2% | 93% (active) | 4.1% |
